The whole screen tested about 1,300 compounds, of which about 240 (18%) were called active. Roughly 8% stayed inconclusive and do not appear here. No rule for the calls is given here. Not all results are given here. Measured potencies and affinities stand elsewhere.
assay: toxicity to human hepatoma HepG2 cells – cell-based, cherry-picked samples, cytotoxicity control, dose response (AID 1159577); settings: HepG2 cytotoxicity counterscreen, plate reader; series mostly up to 19.5 µM

SMILES | outcome
COc1ccc2c3c([nH]c2c1)[C@H](CO)N(Cc1ccccc1Cl)CC31CN(C(=O)C2CC2)C1 | inactive
C[C@@H]1CN([C@@H](C)CO)C(=O)c2cccc(NC(=O)c3ccc(-c4nccs4)cc3)c2O[C@H]1CN(C)Cc1ccc(Cl)c(Cl)c1 | inactive
C[C@H](O)C#Cc1cnc2c(c1)C(=O)N([C@@H](C)CO)C[C@@H](C)[C@@H](CN(C)C(=O)Cc1ccncc1)O2 | inactive
CO[C@H]1CN(C)C(=O)c2ccc(NC(=O)c3nc4ccccc4s3)cc2OC[C@H](C)N(Cc2ccncc2)C[C@@H]1C | inactive
C[C@@H]1CN([C@@H](C)CO)S(=O)(=O)c2ccc(C#CC3CCCC3)cc2O[C@H]1CN(C)C(=O)Cc1ccncc1 | inactive
C[C@@H](O)C#Cc1ccc([C@H]2[C@H]3CN(S(=O)(=O)c4ccccc4)CCCCN3[C@H]2CO)cc1 | inactive
CC(C)C#Cc1ccc([C@@H]2[C@H](CO)N3CCCCN(C(=O)c4ccc5c(c4)OCO5)C[C@@H]23)cc1 | inactive
COc1ccc2c3c(n(C)c2c1)[C@H](CO)N(C(=O)Nc1ccc(F)cc1)CC31CCN(C(=O)c2ccc3c(c2)OCO3)CC1 | inactive
CC(C)(C)S(=O)N1Cc2cc(C(=O)NCc3ccc4c(c3)OCO4)nc(-c3cccc(-c4cc5ccccc5o4)c3)c2[C@H]1CCO (stereo not given in full) | inactive
COc1ccc2c3c(n(C)c2c1)[C@@H](CO)N(C(=O)C1CCCC1)CC31CCN(C(=O)Nc2cccc(F)c2)CC1 | inactive
O=C(Nc1ccccc1F)N1CCCCN2[C@@H](CO)[C@@H](c3ccc(C#Cc4cccnc4)cc3)[C@@H]2C1 | inactive
C[C@H]1CN([C@@H](C)CO)S(=O)(=O)c2ccc(-c3ccc(C#N)cc3)cc2O[C@H]1CN(C)CC1CC1 | inactive
CCS(=O)(=O)N1CCC2(CC1)CN(S(=O)(=O)c1ccc(C)cc1)[C@@H](CO)c1[nH]c3cc(OC)ccc3c12 | inactive
Fc1cccc(-c2ccc(C3[C@@H]4CN(Cc5cncnc5)C[C@H]3N4)cc2)c1 (stereo not given in full) | inactive
FC(F)(F)c1cccc(CN2[C@@H]3CNC[C@H]2[C@@H]3c2ccc(-c3cccnc3)cc2)c1 | inactive
Cc1cccc(S(=O)(=O)N2C[C@@H]3N[C@H](C2)C3c2ccc(-c3cccnc3)cc2)c1 (stereo not given in full) | inactive
c1cncc(-c2ccc(C3[C@@H]4CN(Cc5nccs5)C[C@H]3N4)cc2)c1 (stereo not given in full) | inactive
O=C(C1CCCC1)N1CC(=O)N2[C@H](CO)[C@H](c3ccc(-c4cccnc4)cc3)[C@H]2C1 | inactive
C[C@@H]1CN([C@H](C)CO)S(=O)(=O)c2ccc(C#Cc3ccccc3)cc2O[C@H]1CN(C)S(=O)(=O)c1cn(C)cn1 | inactive
CC(C)C#Cc1ccc([C@@H]2[C@@H](CO)N3C(=O)CN(C(=O)C4CCCCC4)C[C@@H]23)cc1 | inactive
CO[C@@H]1CN(C)C(=O)c2ccc(NC(=O)C3CC3)cc2OC[C@@H](C)N(Cc2ccccc2)C[C@H]1C | inactive
CC(=O)N1CC2(C1)[C@@H](c1ccc(-c3cccc(F)c3)cc1)[C@@H](CO)N2CC1CCCC1 | inactive
O=C(c1ccccc1F)N1C[C@H]2[C@@H](c3ccccc31)[C@@H](CO)N2C(=O)c1ccc(F)cc1 | inactive
CCS(=O)(=O)N1CC2(CN(Cc3ccccc3F)[C@@H](CO)c3[nH]c4cc(OC)ccc4c32)C1 | inactive

SMILES | outcome
CCCC(=O)Nc1ccc2c(c1)OC[C@@H](C)N(Cc1ccccc1F)C[C@@H](C)[C@H](OC)CN(C)C2=O | inactive
O=C(c1ccncc1)N1CC(=O)N2[C@H](C1)[C@@H](c1ccc(-c3cccnc3)cc1)[C@@H]2CO | inactive
O=C(C1CCC1)N1CC(=O)N2[C@H](CO)[C@@H](c3ccc(C#CCc4ccccc4)cc3)[C@H]2C1 | inactive
O=C(Cc1ccccc1)N1CC(=O)N2[C@H](CO)[C@H](c3ccc(C#CCc4ccccc4)cc3)[C@H]2C1 | inactive
O=C(C1CC1)N1CC(=O)N2[C@H](CO)[C@@H](c3ccc(C#CCc4ccccc4)cc3)[C@@H]2C1 | inactive
COc1ccc(C#Cc2ccc([C@H]3[C@H]4CN(C(=O)c5ccccc5)CC(=O)N4[C@H]3CO)cc2)cc1 | inactive
O=C(C1CCCCC1)N1CC(=O)N2[C@H](CO)[C@@H](c3ccc(C#CCc4ccccc4)cc3)[C@@H]2C1 | inactive
O=C(C1CCC1)N1CC(=O)N2[C@H](CO)[C@@H](c3ccc(C#CCc4ccccc4)cc3)[C@@H]2C1 | inactive
O=C(C1CCCC1)N1CC(=O)N2[C@H](CO)[C@@H](c3ccc(C#CCc4ccccc4)cc3)[C@@H]2C1 | inactive
COc1cccc(C#Cc2ccc([C@H]3[C@@H](CO)N4C(=O)CN(C(=O)c5ccccc5)C[C@H]34)cc2)c1 | inactive
C[C@H]1CN([C@@H](C)CO)C(=O)c2c(c3ccccc3n2C)-c2ccccc2CO[C@@H]1CN(C)S(=O)(=O)c1ccc(F)cc1 | inactive
N#C[C@H]1[C@@H](c2ccc(C#Cc3ccccc3F)cc2)[C@@H](CO)N1C(=O)C1CCC1 | inactive
C[C@H]1CN([C@@H](C)CO)S(=O)(=O)c2ccc(C#Cc3ccccc3)cc2O[C@H]1CN(C)C(=O)C1CC1 | inactive
CCCC(=O)Nc1ccc2c(c1)OC[C@@H](C)N(Cc1cc(F)ccc1F)C[C@@H](C)[C@H](OC)CN(C)C2=O | inactive
COc1ccccc1-c1ccccc1[C@H]1[C@H](C#N)N(C(=O)C2CCC2)[C@H]1CO | inactive
COc1ccccc1S(=O)(=O)N(C)C[C@H]1Oc2cc(/C=C/c3ccccc3)ccc2S(=O)(=O)N([C@H](C)CO)C[C@@H]1C | inactive
COc1ccc(NC(=O)Nc2ccc3c(c2)[C@@H]2C[C@H](CC(=O)N[C@@H](C)c4ccccc4)O[C@H](CO)[C@@H]2O3)cc1 | inactive
CN(C)C(=O)c1ccc(-c2ccc([C@H]3[C@H](CO)N4CCCCN(C(=O)C5CC5)C[C@@H]34)cc2)cc1 | inactive
O=C(C1CC1)N1C[C@@H]2N[C@H](C1)C2c1ccc(-c2ccccc2F)cc1 (stereo not given in full) | inactive
CN(C)CC(=O)N1C[C@@H]2N[C@H](C1)C2c1ccc(/C=C/c2ccccc2)cc1 (stereo not given in full) | inactive
N#Cc1ccc(-c2ccc(C3[C@@H]4CN(C(=O)C5CCCC5)C[C@H]3N4)cc2)cc1 (stereo not given in full) | inactive
N#Cc1ccc(-c2ccc(C3[C@@H]4CN(C(=O)C5CCCCC5)C[C@H]3N4)cc2)cc1 (stereo not given in full) | inactive
CN(C)CC#Cc1ccc([C@H]2[C@H](CO)N3CCCCN(C(=O)CN(C)C)C[C@@H]23)cc1 | inactive
COc1ccc(CNC(=O)C[C@H]2C=C[C@@H](NS(=O)(=O)c3cccc(OC)c3)[C@@H](CO)O2)cc1 | inactive

SMILES | outcome
Cc1noc(C)c1NC(=O)Nc1ccc2c(c1)C(=O)N([C@H](C)CO)C[C@@H](C)[C@@H](CN(C)S(C)(=O)=O)O2 | inactive
N#Cc1cccc(-c2ccc(C3[C@@H]4CN(C(=O)C5CCC5)C[C@H]3N4)cc2)c1 (stereo not given in full) | inactive
O=C(C1CC1)N1C[C@@H]2N[C@H](C1)C2c1ccc(-c2cccc(F)c2)cc1 (stereo not given in full) | inactive
C[C@@H]1CN([C@@H](C)CO)C(=O)c2c(c3ccccc3n2C)-c2ccccc2CO[C@@H]1CN(C)C(=O)Nc1cccc(Cl)c1Cl | inactive
C[C@H]1CN([C@@H](C)CO)C(=O)CCCn2nncc2CO[C@@H]1CN(C)C(=O)Nc1ccc(N2CCCCC2)cc1 | inactive
OC[C@@H]1CC[C@@H]2O[C@H](CCc3ccc(-c4ccccc4)cc3)[C@H](n3cc(-c4ccccc4)nn3)C[C@@H]2O1 | inactive
OC[C@H]1CC[C@@H]2O[C@H](CCc3ccc(-c4ccc(F)cc4)cc3)[C@H](n3cc(C4CC4)nn3)C[C@@H]2O1 | inactive
O=C(C[C@@H]1CC[C@@H]2[C@H](COC[C@@H](O)CN2S(=O)(=O)c2ccccc2)O1)NCc1ccc(-c2ccccc2)cc1 | inactive
COc1cccc(CN2C[C@@H]3N[C@H](C2)C3c2ccc(-c3ccncc3)cc2)c1 (stereo not given in full) | inactive
N#Cc1cccc(-c2ccc(C3[C@@H]4CN(C(=O)C5CC5)C[C@H]3N4)cc2)c1 (stereo not given in full) | inactive
COc1ccc(NC(=O)Nc2cccc3c2O[C@H](CN(C)C(=O)Nc2cccc4ccccc24)[C@H](C)CN([C@@H](C)CO)C3=O)cc1 | inactive
CC(C)NC(=O)N1[C@@H](CO)[C@@H](c2ccccc2)C12CN(Cc1ccc(F)cc1)C2 | inactive
CO[C@@H]1CN(C)C(=O)c2cc(NC(=O)Cc3ccccc3)ccc2OC[C@H](C)N(C(=O)c2ccccc2F)C[C@@H]1C | inactive
CCCC(=O)N1CC2(C1)CN(Cc1ccc(Cl)cc1)[C@H](CO)c1[nH]c3cc(OC)ccc3c12 | inactive
COc1ccc(C#Cc2cccc(-c3nc(C(=O)N[C@@H]4CCN(Cc5ccccc5)C4)cc4c3[C@@H](CCO)N(S(=O)C(C)(C)C)C4)c2)cc1OC (stereo not given in full) | inactive
C[C@H](CO)N1C[C@H](C)[C@H](CN(C)S(=O)(=O)c2ccccc2F)OCc2ccccc2-c2c(n(C)c3ccccc23)C1=O | inactive
COc1cccc(-c2ccc([C@@H]3[C@H](CO)N4CCCCN(C(=O)c5ccc(F)cc5)C[C@@H]34)cc2)c1 | inactive
COc1ccc2c3c([nH]c2c1)[C@@H](CO)N(Cc1ccccc1F)CC31CN(C(=O)C2CCCC2)C1 | inactive
COc1ccc(NC(=O)N(C)C[C@H]2OCc3ccccc3-c3c(n(C)c4ccccc34)C(=O)N([C@H](C)CO)C[C@@H]2C)c(OC)c1 | inactive
CC(C)c1cn([C@H]2C[C@@H]3O[C@H](CO)CC[C@@H]3O[C@@H]2CCc2ccc(C#CC3(O)CCCC3)cc2)nn1 | inactive
COCC(=O)Nc1ccc2c(c1)OC[C@@H](C)N(C(=O)NC(C)C)C[C@@H](C)[C@@H](OC)CN(C)C2=O | inactive
N#C[C@@H]1[C@@H](c2ccccc2-c2ccccc2F)[C@@H](CO)N1C(=O)C1CCOCC1 | inactive

Reference: PubChem BioAssay AID1159577 (Broad Institute, 2015)
